ChEMBL document CHEMBL1201862, “PubChem BioAssay data set” (2004)
About 2,100 (0.53%) of roughly 400,000 compounds were called active. About 14% were inconclusive and are not listed. The rule behind the calls is not given here. Only a selection was taken, and actives are over-represented in it overall.

Molecular target: Ataxin-2 (Homo sapiens) (UniProt Q99700)
Assay: qHTS for Inhibitors of ATXN expression.
Type: functional

Chain of Ataxin-2 (Homo sapiens) (Q99700 whole entry): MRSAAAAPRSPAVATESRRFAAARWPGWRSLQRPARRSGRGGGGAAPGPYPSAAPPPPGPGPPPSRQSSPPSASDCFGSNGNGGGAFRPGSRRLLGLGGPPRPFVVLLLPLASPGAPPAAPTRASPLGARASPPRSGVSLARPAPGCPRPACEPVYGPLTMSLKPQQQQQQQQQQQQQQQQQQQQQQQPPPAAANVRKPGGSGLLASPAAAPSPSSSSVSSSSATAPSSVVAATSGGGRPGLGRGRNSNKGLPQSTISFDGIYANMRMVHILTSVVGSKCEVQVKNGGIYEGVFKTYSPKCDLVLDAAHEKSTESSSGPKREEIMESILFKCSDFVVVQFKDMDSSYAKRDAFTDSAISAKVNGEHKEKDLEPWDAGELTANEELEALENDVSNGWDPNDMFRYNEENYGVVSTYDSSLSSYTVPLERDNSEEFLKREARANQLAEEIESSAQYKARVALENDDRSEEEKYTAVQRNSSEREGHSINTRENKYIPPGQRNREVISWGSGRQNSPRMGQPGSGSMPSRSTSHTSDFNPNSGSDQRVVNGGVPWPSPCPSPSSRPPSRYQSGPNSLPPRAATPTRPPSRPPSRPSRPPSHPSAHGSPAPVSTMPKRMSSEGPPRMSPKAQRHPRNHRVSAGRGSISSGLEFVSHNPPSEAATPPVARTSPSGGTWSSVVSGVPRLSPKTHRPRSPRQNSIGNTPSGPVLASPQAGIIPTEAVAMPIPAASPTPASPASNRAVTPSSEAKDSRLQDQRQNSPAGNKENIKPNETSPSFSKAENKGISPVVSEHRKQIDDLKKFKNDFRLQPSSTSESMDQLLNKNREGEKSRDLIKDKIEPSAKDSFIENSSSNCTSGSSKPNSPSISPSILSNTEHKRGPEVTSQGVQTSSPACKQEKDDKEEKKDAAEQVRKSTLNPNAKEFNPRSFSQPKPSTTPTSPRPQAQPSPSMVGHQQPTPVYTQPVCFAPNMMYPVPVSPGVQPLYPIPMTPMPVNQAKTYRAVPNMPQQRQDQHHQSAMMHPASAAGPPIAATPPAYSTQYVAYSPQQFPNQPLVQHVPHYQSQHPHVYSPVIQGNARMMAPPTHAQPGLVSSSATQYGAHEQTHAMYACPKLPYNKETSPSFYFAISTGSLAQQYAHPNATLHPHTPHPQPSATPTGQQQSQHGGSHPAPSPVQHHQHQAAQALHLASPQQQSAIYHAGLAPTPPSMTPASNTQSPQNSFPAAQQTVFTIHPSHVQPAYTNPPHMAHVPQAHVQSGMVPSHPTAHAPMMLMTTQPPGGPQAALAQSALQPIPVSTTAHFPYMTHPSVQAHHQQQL

SMILES	Potency
C/C(CC(=O)Nc1ccc2c(c1)OCCO2)=N\NC(=O)COc1ccccc1C	inactive
CC(=O)NNC(=O)c1sc(=S)n2c1[nH]c(=O)c1sccc12	inactive
CCOC(=O)c1ccc(N2C(=O)c3[nH]nc(-c4ccc(OC)cc4)c3C2c2cccc(O)c2)cc1 (configuration not stated)	31.6 µM (active)
O=[N+]([O-])c1ccc(Sc2cccc[n+]2[O-])c2nonc12	6.7 µM (active)
Cc1cccc(C(=O)N[C@H](C(=O)Nc2ccc(S(=O)(=O)NC3=NCCCCC3)cc2)C(C)C)c1	inactive
CCOc1ccccc1N(C(C)=O)S(=O)(=O)c1ccc(Cl)cc1	inactive
COc1ccccc1C(=O)CSc1ccccn1	inactive
COc1cc(/C=C/c2ccc3cccc(O)c3n2)ccc1O	inactive
CC(C)(NC(=O)c1cc(Cl)c2ccccc2c1O)C(=O)O	inactive
COC(=O)Cn1c2ccccc2c2nc3ccccc3nc21	inactive
O=C(O)c1ccc(Nc2nc(-c3ccccc3)c3ccccc3n2)cc1	inactive
O=C(c1ccc(Cl)cc1)C(CN1CCCC1)c1ccccc1 (configuration not stated)	22.4 µM (active)
Cc1cc(C)n(-c2nc(NCCCN(C)C)c3c4c(sc3n2)CCCC4)n1	25.1 µM (active)
COc1ccc(NC(=O)c2ccc(NC(=O)CCS(=O)(=O)c3cccs3)cc2)cc1Cl	39.8 µM (active)
O=C(c1ccccc1)c1sc(Nc2ccc3c(c2)OCO3)nc1-c1ccccc1	inactive
CC(C)(C)NC(=O)Cn1c(SCC(=O)NC2CC2)nc2ccccc21	inactive
CC(C)c1ccc(CN2CCN(C(=O)CCl)CC2)cc1	15.8 µM (active)
CN1CCN(c2nc3ccccn3c(=O)c2C=C(C#N)C#N)CC1	inactive
COc1ccc(CC(=O)Nc2ccc(S(=O)(=O)N3CCN(C)CC3)cc2)cc1	inactive
COc1ccc(C(=O)c2sc3nc(C)cc(-c4cccs4)c3c2N)cc1	inactive
COc1ccc(Cn2cc(C(=O)c3ccc(C)cc3)c(=O)c3cc(OC)c(OC)cc32)cc1	11.2 µM (active)
N#CC1=C(N)N2C(=C(C#N)C1c1ccc(Br)cc1)Nc1ccccc12 (configuration not stated)	inactive
C(=N\Nc1nc(-c2cccnc2)nc2ccccc12)/c1ccccc1	inactive
Nc1c(C(=O)c2ccccc2)sc2nsc(SCCN3CCOCC3)c12	inactive
CN(C)c1nc(NCc2ccccc2)nc(N/N=C/c2ccc(Cl)cc2Cl)n1	inactive
COc1ccc(OC)c(/C=C2\Oc3cc(OCC(=O)N4CCC[C@H]4C(=O)O)ccc3C2=O)c1	inactive
CC(C)Oc1ccc(C(=O)/C=C2/C(=O)Nc3ccccc32)cc1	39.8 µM (active)
